# Reference: PubChem BioAssay
# Values joined by “and” are separate entries in the source; they are usually repeats but may differ in a detail not shown here. Equal values may be shown once. Active and inactive are the calls of the source.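 Rule for the calls, unless noted: active = compounds whose cell count with miR-34 switched on is under 0.7 times the count with it off; inactive = the rest.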
# Legend:
# [1] = stimulators of nuclear beta-catenin in C2C12, primary screen, imaging, WNT3A-conditioned medium, mouse C2C12, NPC library (AID 1117326; in the data active = nuclear beta-catenin stimulation mostly above about 4.2%, no sharp cut-off; inactive = mostly below about 10%); conditions: stronger effect = higher value
# [2] = stimulators of insulin release from INS-1E, primary screen, cell-based, 5 mM glucose, NPC library (AID 1117329;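 active = compound raises insulin release from rat beta cells at 5 mM glucose, no numeric limit stated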); conditions: rat INS-1E insulin secretion, at 10 µM, stronger effect = higher value
# [3] = growth inhibition of GSK3B-pretreated HCT116 cells – cell-based, CellTiter-Glo, 0.2 to 20 µM (AID 1117336;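 active = compounds lowering colon cancer cell viability after pretreatment blocking the GSK3B kinase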); conditions: HCT116 viability after GSK3B inhibitor, at 20 µM, stronger effect = higher value
# [4] = inhibition of endothelial tube formation, primary screen, imaging, VEGF stimulated, CD31 staining, tube area, NPC library (AID 1117340;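 active = compound that reduces growth-factor-driven endothelial tube area in a mixed cell culture, no cutoff stated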); conditions: VEGF-stimulated ADSC/ECFC co-culture, at 10 µM, stronger effect = higher value
# [5] = glucagon-like peptide 1 release enhancers, primary assay, NCI-H716 cell line, NPC library (AID 1117341;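 active = compound raises GLP1 secretion from the human gut endocrine cells, with no numeric limit stated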); conditions: NCI-H716 cells, at 10 µM, stronger effect = higher value
# [6] = HCT116 colon cancer cell growth inhibition, primary screen, CellTiter-Glo luminescence, NPC library (AID 1117342;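 active = compounds that lower survival of HCT116 colon cancer cells in the luminescence readout, no numeric limit stated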); conditions: at 20 µM (top of the series)
# [7] = CellTiter-Glo luminescent readout of SW480 viability loss, NPC library primary (AID 1117343;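 active = compounds that lower viability of the colon cancer cells in the luminescence readout, with no numeric limit stated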); conditions: CellTiter-Glo luminescence; at 20 µM (top of the series) unless noted
# [8] = decreased DLD-1 cellular survival, CellTiter-Glo luminescent readout, NPC compound collection, primary HTS (AID 1117346;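 active = compounds that lower survival of DLD-1 colon cancer cells in the luminescence readout, no cutoff given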); conditions: DLD-1 viability, CellTiter-Glo luminescence; at 20 µM (top of the series)
# [9] = differential killing of epithelial or mesenchymal cells, primary screen, imaging, PC-3E GFP, TEM4-18 mCherry, co-culture (AID 1345086;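 active = compounds killing one labelled cell type while sparing the other, by normalised counts and ratio limits, not self-fluorescent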;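 for all read-outs here: cells exposed to compound for 72 h before imaging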;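 for red/green cell ratio (normalised): normalised mesenchymal count divided by normalised epithelial count so high means epithelial killing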); conditions: imaging cell counts, at 1 µM; for red/green cell ratio (normalised): actives lie on both sides, counts scaled to control wells, 1 = unselective
# [10] = sensitizers of A549 cells to miR-34 induction, primary screen, imaging, A549 dox-inducible miR-34, nuclei and caspase counts (AID 1347080); conditions: A549 miR-34 inducible, Hoechst nuclei count, 48 h
# [11] = survival rescue of mitochondrial mutant cells in low glucose, primary screen, MELAS cybrids, Rieske KO mouse fibroblasts, CellTiter-Glo (AID 1508586;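 active = mean z-score across replicates of 1.96 or higher in either the MELAS or the Rieske mutant cell line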;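 note: z relative to plate mean and SD of compound and empty wells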)
# [12] = target: NAD(+) hydrolase SARM1 (Homo sapiens) (UniProt Q6SZW1); experiment: SARM1 TIR NADase inhibitors, cell lysate, NAD-Glo luminescence (AID 1508614;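 active = compound whose remaining NAD level is above about 45 nM, limit read from the data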;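 note: higher remaining NAD means stronger inhibition of SARM1 NADase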); conditions: SAM-TIR HEK293T lysate NADase, at 1 µM, stronger effect = higher value
# [13] = LFS_MB_P medulloblastoma growth inhibition, cell-based, chromothripsis tumors, cisplatin or BGB combos (AID 1671449; in the data active = inhibition above about 80%;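 note: cells exposed for 96 hours; 0% = vehicle DMSO and 100% = killing by high DMSO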); conditions: LFS_MB_P medulloblastoma cells
# [14] = HDN33 neuroblastoma growth inhibition, cell-based, chromothripsis tumors, cisplatin or BGB combos (AID 1671450; in the data active = inhibition above about 80%;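 note: cells exposed to compound for four days; 0% = vehicle DMSO and 100% = cell killing by high DMSO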); conditions: HDN33 neuroblastoma cells, stronger effect = higher value
# [15] = ICB984 medulloblastoma cell growth inhibition, synergistic combos for chromothripsis tumors, cisplatin or BGB combos (AID 1671451; call rule not given here;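 note: cells exposed for 96 hours before readout; 0% = vehicle DMSO and 100% = killing by high DMSO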); conditions: ICB984 medulloblastoma cells, drug combinations, stronger effect = higher value
# [16] = HTB85 osteosarcoma cell growth inhibition, synergistic combos for chromothripsis tumors, BGB or cisplatin IC20 combos (AID 1671453; in the data active = inhibition above about 80%;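 note: cells exposed for 96 hours before readout; 0% = vehicle DMSO and 100% = high DMSO killing control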); conditions: HTB85 osteosarcoma cells, drug combinations, stronger effect = higher value
# [17] = MDA-MB-436 breast carcinoma cell growth inhibition, synergistic combos for chromothripsis tumors, BGB or cisplatin combos (AID 1671458; call rule not given here;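 note: cells exposed for 96 hours; 0% = vehicle DMSO and 100% = killing by high DMSO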); conditions: MDA-MB-436 breast carcinoma growth inhibition, drug combinations, stronger effect = higher value
# [18] = liver-stage malaria parasite growth inhibition, primary screen, cell-based, HepG2, luciferase luminescence, HepG2 viability (AID 624349; in the data active = parasite load remaining mostly below about 12%, no sharp cut-off; inactive = mostly above about 10%;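 note: 100% = mean of DMSO negative control wells on the same plate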); conditions: P. berghei liver stage in HepG2, luciferase luminescence, concentration not given here; parasite load remaining: stronger effect = lower value; viability: measured here: HepG2 viability without parasites
# [19] = measured here: epithelial PC-3E GFP cell survival
# [20] = measured here: mesenchymal TEM4-18 mCherry cell survival
# [21] = stronger effect = lower value, cell number ratio, induced over uninduced
# [22] = measured here: relative caspase fold change +Dox/-Dox
# [23] = measured here: total cells with miR-34 induction, stronger effect = lower value
# [24] = measured here: total cells without miR-34 induction
# [25] = MELAS cybrid survival, CellTiter-Glo 48 h, stronger effect = higher value
# [26] = Rieske KO mouse fibroblast survival, CellTiter-Glo 72 h
# NAD(+) hydrolase SARM1 (Homo sapiens), sequence (Q6SZW1 whole entry, looked up): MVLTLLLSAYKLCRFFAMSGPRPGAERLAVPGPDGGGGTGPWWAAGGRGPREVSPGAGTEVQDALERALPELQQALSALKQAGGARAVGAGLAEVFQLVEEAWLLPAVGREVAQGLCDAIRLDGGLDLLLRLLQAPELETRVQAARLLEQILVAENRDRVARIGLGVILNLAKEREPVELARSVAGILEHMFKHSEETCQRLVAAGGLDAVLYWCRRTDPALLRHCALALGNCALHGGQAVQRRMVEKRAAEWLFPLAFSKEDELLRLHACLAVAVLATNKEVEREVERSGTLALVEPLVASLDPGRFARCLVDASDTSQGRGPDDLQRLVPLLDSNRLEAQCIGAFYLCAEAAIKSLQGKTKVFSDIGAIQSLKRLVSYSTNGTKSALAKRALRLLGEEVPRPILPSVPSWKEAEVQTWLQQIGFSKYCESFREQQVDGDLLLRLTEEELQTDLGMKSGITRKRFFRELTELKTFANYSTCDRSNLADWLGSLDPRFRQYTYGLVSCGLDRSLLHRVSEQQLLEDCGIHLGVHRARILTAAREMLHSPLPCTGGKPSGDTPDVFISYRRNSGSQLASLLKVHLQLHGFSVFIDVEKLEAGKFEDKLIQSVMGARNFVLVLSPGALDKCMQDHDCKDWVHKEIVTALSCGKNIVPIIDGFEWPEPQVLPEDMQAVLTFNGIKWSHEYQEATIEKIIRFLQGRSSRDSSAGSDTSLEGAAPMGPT
structure (smiles),measurement,setting,value
O=c1cc[nH]c(=O)[nH]1,nuclear beta-catenin stimulation,[1]; at 10 µM,2.3% (inactive)
same,nuclear beta-catenin stimulation,"[1]; stimulation, at 2 µM",0.3%
same,insulin secretion stimulation,[2],0% (inactive)
same,viability decrease,[3],0.75% (inactive)
same,tube area decrease,[4],-14.5% (inactive)
same,GLP1 secretion stimulation,[5],-2.6% (inactive)
same,inhibition of viability,[6],1% (inactive)
same,viability decrease (inhibition),[7],8% (inactive)
same,viability decrease (inhibition),[8],3.55% (inactive)
same,red/green cell ratio (normalised),[9],1.11 (inactive)
same,normalised cell number,[9]; [19],1.05
same,normalised cell number,[9]; [20],1.16
same,fold change,[10]; [21],0.956 (inactive) and 0.943 (inactive)
same,fold change,[10]; [22],0.736 and 0.726
same,cell count,[10]; [23],8740 and 8670
same,cell count,[10]; [24],9140 and 9190
same,z-score,[11]; [25],-0.276 (inactive)
same,z-score,[11]; [26],-0.187
same,remaining NAD,[12],10 nM (inactive)
same,inhibition,"[13]; at 0.5 µM, stronger effect = higher value",-22.6% (inactive)
same,inhibition,"[13]; measured here: combination with BGB IC20, at 0.005 µM",-16.6%
same,inhibition,"[13]; measured here: combination with BGB IC40, at 0.005 µM",-38.5%
same,inhibition,"[13]; measured here: combination with BGB IC40, at 0.05 µM",-9.29%
same,inhibition,"[13]; measured here: combination with cisplatin, at 0.5 µM, stronger effect = higher value",-28.9%
same,inhibition,"[13]; measured here: combination with cisplatin, at 5 µM, stronger effect = higher value",-19.9%
same,inhibition,"[14]; BGB combo, at 5 µM",-47.9%
same,inhibition,[14]; at 0.5 µM,-41.6% (inactive)
same,inhibition,"[14]; cisplatin combo, at 5 µM",-56.4%
same,inhibition,"[14]; measured here: with BGB IC20 combination, at 0.5 µM",-36.5%
same,inhibition,"[14]; measured here: with cisplatin IC20 combination, at 0.5 µM",-23.5%
same,inhibition,"[14]; single agent, at 5 µM",-52%
same,inhibition,"[15]; BGB IC20 combo, at 0.005 µM",-14.6%
same,inhibition,"[15]; BGB IC40 combo, at 0.005 µM",-47.1%
same,inhibition,"[15]; BGB IC40 combo, at 0.05 µM",-28.5%
same,inhibition,[15]; at 0.5 µM,-27% (inactive)
same,inhibition,"[15]; cisplatin combo, at 0.05 µM",-28.5%
same,inhibition,"[15]; cisplatin combo, at 0.5 µM",-48.6%
same,inhibition,"[15]; cisplatin combo, at 5 µM",-27.5%
same,inhibition,"[15]; measured here: 5 uM single agent, at 5 µM",-5.8%
same,inhibition,[16]; at 0.5 µM,-37.5% (inactive)
same,inhibition,"[16]; measured here: with BGB IC20, at 0.5 µM",-69.8%
same,inhibition,"[16]; measured here: with BGB IC20, at 5 µM",-35.2%
same,inhibition,"[16]; measured here: with cisplatin IC20, at 0.5 µM",-26.2%
same,inhibition,"[16]; measured here: with cisplatin IC20, at 5 µM",-33.2%
same,inhibition,"[16]; single agent, at 5 µM",-19.7%
same,inhibition,[17]; at 0.5 µM,-27.5% (inactive)
same,inhibition,"[17]; measured here: BGB combination, at 0.5 µM",-30.5%
same,inhibition,"[17]; measured here: BGB combination, at 5 µM",-26.1%
same,inhibition,"[17]; measured here: cisplatin combination, at 0.5 µM",-40.8%
same,inhibition,"[17]; measured here: cisplatin combination, at 5 µM",-24%
CC1CCc2c(N3CCC(O)CC3)c(F)cc3c(=O)c(C(=O)O)cn1c23 (stereo not given),parasite load remaining,[18],84.8% (inactive) and 5.38% (inactive)
same,viability,[18],88.5% and 76.5%
same,nuclear beta-catenin stimulation,[1]; at 10 µM,0% (inactive)
same,nuclear beta-catenin stimulation,"[1]; stimulation, at 2 µM",0.1%
same,insulin secretion stimulation,[2],1.15% (inactive)
same,viability decrease,[3],74.1% (active)
same,tube area decrease,[4],-22.8% (inactive)
same,GLP1 secretion stimulation,[5],4% (inactive)
same,inhibition of viability,[6],59% (active)
same,viability decrease (inhibition),[7],37.2% (inactive)
same,viability decrease (inhibition),[8],5.4% (inactive)
same,red/green cell ratio (normalised),[9],0.89 (inactive)
same,normalised cell number,[9]; [19],0.98
same,normalised cell number,[9]; [20],0.87
same,fold change,[10]; [21],0.9 (inactive) and 0.988 (inactive) and 0.927 (inactive)
same,fold change,[10]; [22],0.795 and 0.525 and 0.967
same,cell count,[10]; [23],8750 and 7880 and 9830
same,cell count,[10]; [24],9720 and 7980 and 10600
same,z-score,[11]; [25],-0.315 (inactive) and -0.705 (inactive) and 0.586 (inactive)
same,z-score,[11]; [26],-0.0888 and -0.895 and -0.392
same,remaining NAD,[12],10 nM (inactive)
O=S(=O)(O)NC1CCCCC1,nuclear beta-catenin stimulation,[1]; at 10 µM,0.2% (inactive)
same,nuclear beta-catenin stimulation,"[1]; stimulation, at 2 µM",0.3%
same,insulin secretion stimulation,[2],-1.6% (inactive)
same,viability decrease,[3],-5.65% (inactive)
same,tube area decrease,[4],-18.4% (inactive)
same,GLP1 secretion stimulation,[5],-0.8% (inactive)
same,inhibition of viability,[6],-5.4% (inactive)
same,viability decrease (inhibition),[7],8.9% (inactive)
same,viability decrease (inhibition),[8],1.3% (inactive)
same,red/green cell ratio (normalised),[9],0.89 (inactive)
same,normalised cell number,[9]; [19],0.95
same,normalised cell number,[9]; [20],0.84
same,fold change,[10]; [21],0.883 (inactive) and 0.898 (inactive)
same,fold change,[10]; [22],0.921 and 0.472
same,cell count,[10]; [23],8650 and 7930
same,cell count,[10]; [24],9790 and 8830
same,z-score,[11]; [25],-0.205 (inactive)
same,z-score,[11]; [26],-0.173
same,remaining NAD,[12],10 nM (inactive)
